Results taken from PubChem BioAssay (EPA / NIEHS).
Inconclusive results are not listed. Active and inactive are the calls of the source. How the source made its calls, unless noted: active means hit-call score of the fitted dose curve at least 0.9, where 1 is the maximum; inactive means score below 0.9.

Legend:
[1] = read-out: CD69, CD69 (gene 969); experiment: BSK_SAg_CD69: BioMAP Diversity Plus: SAg Assay for CD69 Biomarker Activity (AID 2283089); conditions: primary human HUVEC with PBMC; actives raise or lower the signal;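 on AC50: cell surface CD69 protein quantified by ELISA with fluorescence detection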
Summary of the method: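 Values derive from bidirectional fitting relative to DMSO vehicle. Cells: umbilical vein endothelium plus peripheral blood mononuclear cells, treated 24 h before fluorescent ELISA for CD69.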

[2] = read-out: Monocyte Chemoattractant Protein-1 (MCP1), CCL2 (gene 6347); experiment: BSK_SAg_MCP1: BioMAP Diversity Plus: SAg Assay for Monocyte Chemoattractant Protein-1 (MCP1) Biomarker Activity (AID 2283090); conditions: primary human HUVEC with PBMC; actives raise or lower the signal
Summary of the method: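 Values derive from bidirectional fitting of ELISA-measured MCP1 against DMSO controls. Readings were taken 24 h after dosing human vascular endothelial cells co-cultured with peripheral blood mononuclear cells under superantigen stimulation.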

[3] = read-out: E-selectin (Homo sapiens) (UniProt P16581); experiment: BSK_SAg_Eselectin: BioMAP Diversity Plus: SAg Assay for Eselectin Biomarker Activity (AID 2283091); conditions: primary human HUVEC with PBMC; actives raise or lower the signal
Summary of the method: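 Co-culture: HUVEC + PBMC. Dose compound; 24 h. ELISA for E-selectin. Bidirectional fit vs DMSO.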

[4] = read-out: Monokine induced gamma interferon (MIG), CXCL9 (gene 4283); experiment: BSK_SAg_MIG: BioMAP Diversity Plus: SAg Assay for Monokine induced gamma interferon (MIG) Biomarker Activity (AID 2283092); conditions: primary human HUVEC with PBMC; actives raise or lower the signal
Summary of the method: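 Values reflect bidirectional fitting of ELISA-measured MIG against DMSO vehicle, taken 24 h after dosing of a co-culture of human umbilical vein endothelial cells and peripheral blood mononuclear cells.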

[5] = BSK_SAg_PBMCCytotoxicity: PBMC Cytotoxicity Assessment in the BioMAP Diversity Plus: SAg Assay (AID 2283093); conditions: primary human HUVEC with PBMC;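 further: PBMC viability measured as Alamar Blue reduction fluorescence at 546/580 nm; fitted both ways against DMSO so a hit may be loss or gain of signal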;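 on AC50: PBMC superantigen activated with SEB plus TSST-1 one hour after compound addition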
Summary of the method: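 Alamar Blue reduction (6 h, ex/em 546/580 nm) read after 90 h culture of PBMC pre-dosed 1 h then stimulated with SEB plus TSST-1, 20 ng/mL each. Gain or loss of signal fitted relative to DMSO.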

[6] = read-out: Interleukin-8 (IL8), CXCL8 (gene 3576); experiment: BSK_SAg_IL8: BioMAP Diversity Plus: SAg Assay for Interleukin-8 (IL8) Biomarker Activity (AID 2283094); conditions: primary human HUVEC with PBMC; actives raise or lower the signal
Summary of the method: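 HUVEC/PBMC co-culture, 24 h post-dose; IL-8 by ELISA. Gain or loss of signal fitted bidirectionally vs DMSO baseline.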

[7] = BSK_SAg_Proliferation: Cell Proliferation Assessment in the BioMAP Diversity Plus: SAg Assay (AID 2283095); conditions: primary human HUVEC with PBMC;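 further: relative cell number as total protein by SRB absorbance in sub-confluent culture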
Summary of the method: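 HUVEC/PBMC co-culture, 96-well. TCA-fixed (10%), 0.1% SRB stain, A560 at 96 h. Protein content used as viability readout; bidirectional fitting vs DMSO control.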

[8] = BSK_SAg_SRB: Viability Assessment in the BioMAP Diversity Plus: SAg Assay (AID 2283096); conditions: primary human HUVEC with PBMC;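 further: cells read one day after compound addition; hits may be either gain or loss of signal compared with DMSO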
Summary of the method: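 SRB absorbance at 560 nm served as the viability read-out. Cells (HUVEC plus peripheral blood mononuclear cells) were TCA-fixed and stained 24 h post-dosing; activity fitted in both directions against DMSO controls.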

[9] = molecular target: human CYP2A6, CYP2A6 (gene 1548) (UniProt P11509); experiment: NVS_ADME_hCYP2A6: NovaScreen (NVS) CYP450-related Enzyme Activity (ADME) Assay for human CYP2A6 (AID 2283099; active means hit-call score of the fitted dose curve at least 0.9, where 1 is the maximum)
Chain of human CYP2A6, CYP2A6 (gene 1548) (P11509 whole entry, looked up): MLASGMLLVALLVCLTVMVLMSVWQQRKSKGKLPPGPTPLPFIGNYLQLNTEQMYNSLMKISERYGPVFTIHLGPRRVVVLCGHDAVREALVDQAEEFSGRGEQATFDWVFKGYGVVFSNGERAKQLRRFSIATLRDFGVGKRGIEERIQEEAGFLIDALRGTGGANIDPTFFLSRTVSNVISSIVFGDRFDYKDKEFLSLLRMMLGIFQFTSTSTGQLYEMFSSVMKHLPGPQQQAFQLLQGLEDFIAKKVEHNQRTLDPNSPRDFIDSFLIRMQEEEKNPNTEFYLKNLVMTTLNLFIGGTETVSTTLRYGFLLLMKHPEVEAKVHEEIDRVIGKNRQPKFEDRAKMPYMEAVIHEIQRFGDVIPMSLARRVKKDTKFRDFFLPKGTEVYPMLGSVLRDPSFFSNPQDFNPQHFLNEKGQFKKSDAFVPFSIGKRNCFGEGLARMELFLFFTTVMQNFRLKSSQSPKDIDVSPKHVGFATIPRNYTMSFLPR
Summary of the method: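 Fluorescent substrate turnover by recombinant CYP2A6 (insect cell source), 0.5 h read. Screen: 10 uM, duplicate; threshold hits (e.g. 30% inhibition) → singleton concentration-response, top 20 uM. Positive and negative controls on every plate.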

Measured: AC50

Chain of E-selectin (Homo sapiens) (P16581 whole entry, looked up): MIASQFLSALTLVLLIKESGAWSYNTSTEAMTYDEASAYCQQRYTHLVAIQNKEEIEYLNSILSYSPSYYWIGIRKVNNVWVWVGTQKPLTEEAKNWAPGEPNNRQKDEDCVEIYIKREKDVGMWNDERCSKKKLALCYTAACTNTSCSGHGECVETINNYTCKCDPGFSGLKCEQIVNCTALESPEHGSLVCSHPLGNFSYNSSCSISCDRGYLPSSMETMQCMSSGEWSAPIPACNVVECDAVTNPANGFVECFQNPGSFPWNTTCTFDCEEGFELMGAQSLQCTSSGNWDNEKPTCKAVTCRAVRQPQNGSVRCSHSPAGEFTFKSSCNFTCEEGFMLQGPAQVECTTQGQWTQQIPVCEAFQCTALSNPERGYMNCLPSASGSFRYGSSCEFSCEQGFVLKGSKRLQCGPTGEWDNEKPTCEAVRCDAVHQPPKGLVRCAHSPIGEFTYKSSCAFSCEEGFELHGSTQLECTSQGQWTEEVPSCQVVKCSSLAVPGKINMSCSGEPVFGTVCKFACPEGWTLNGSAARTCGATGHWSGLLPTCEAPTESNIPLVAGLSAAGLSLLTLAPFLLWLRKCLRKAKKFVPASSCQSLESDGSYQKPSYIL

FC(F)(F)C(F)(C(F)(F)F)C(F)(F)C(F)(F)CC1CO1 (centres undefined)
not listed: [9]
inactive: all other assays above

CC(C)(C)OOC(C)(C)C
not listed: [9]
inactive: all other assays above

CCN(CC)c1ccccc1
not listed: [5] | [8] | [9]
inactive: all other assays above

O=C(O)C=CC(F)(C(F)(F)F)C(F)(F)F
not listed: [8] | [9]
inactive: all other assays above

CCCCOCCOP(=O)(OCCOCCCC)OCCOCCCC
not listed: [5] | [8] | [9]
inactive: all other assays above

Cc1ccc2c(c1N)C(=O)c1ccccc1C2=O
not listed: [9]
inactive: all other assays above

c1ccc2c(c1)sc1ccccc12
not listed: [9]
inactive: all other assays above

O=[N+]([O-])c1ccc(Cl)c(Cl)c1
not listed: [9]
inactive: all other assays above

c1ccc2c(c1)Nc1ccccc1S2
active: [7] 20 µM
not listed: [5] | [9]
inactive: all other assays above

CSC(C)(C)C=NO
not listed: [4] | [8] | [9]
inactive: all other assays above

CCOP(=S)(OCC)SCn1nnc2ccccc2c1=O
active: [3] 15.9 µM
not listed: [4] | [9]
inactive: all other assays above

COC(=O)C(F)(F)C(F)(F)OC(F)(C(F)(F)F)C(F)(F)OC(F)=C(F)F (centres undefined)
not listed: [5] | [9]
inactive: all other assays above

Cc1ccc(N)cc1N
not listed: [5]
inactive: all other assays above

Cc1cccc(N)c1
not listed: [5] | [9]
inactive: all other assays above

CCC1(c2ccccc2)C(=O)N=C(O)NC1=O (centres undefined)
not listed: [5] | [9]
inactive: all other assays above

CCCN(CCC)c1c([N+](=O)[O-])cc(C(C)C)cc1[N+](=O)[O-]
active: [1] 33.5 µM | [2] 37.1 µM | [3] 30.3 µM | [5] 13.9 µM | [6] 32.4 µM | [7] 14.7 µM

CCOP(=S)(OCC)SCSCC
not listed: [4] | [9]
inactive: all other assays above

c1ccc(OP(Oc2ccccc2)Oc2ccccc2)cc1
not listed: [4] | [8] | [9]
inactive: all other assays above

COP(=O)(CCC(=O)NCO)OC
not listed: [5] | [9]
inactive: all other assays above
